Drawing on PubChem BioAssay (Tox21), this text covers Potency and activity change, negative = inhibition for 36 molecules.

Structures are written as SMILES. Results filed as inconclusive are left out. Values without a mark were called inactive. Active and inactive are the calls of the source. Calls follow the shape of the dose curve; as a rule, active = well fitted curve in the direction sought with a large enough effect in the repeat runs; inconclusive = weak or mixed curves; inactive = no such curve, though single readings can be large; an effect the other way counts as inactive or inconclusive.

Experiment [1] has as its target Cytochrome P450 2D6 (Homo sapiens) (UniProt P10635). The experiment is described as follows: Cytochrome P450 Family 2 Subfamily D Member 6 (CYP2D6) small molecule antagonists: luciferase reporter qHTS assay (AID 1671196). Also: nearly all actives have a fitted effect of over 50% in size. Also: potency is read from the fitted curve at half-maximal effect. As to activity change, negative = inhibition: series mostly up to about 120 µM. The method in brief:
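Cell-free P450-Glo system: CYP2D6 with proluciferin substrate was pre-incubated with compound for 10 min, then reacted with NADPH regeneration for 1 h at room temperature. Luciferin product was detected after 20 min, and data were reported as relative luminescence units.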
For orientation: In a reporter assay the amount or activity of a reporter protein is the signal.

The target of experiment [2] is Cytochrome P450 2C19 (Homo sapiens) (UniProt P33261). The experiment is described as follows: Cytochrome P450 Family 2 Subfamily C Member 19 (CYP2C19) small molecule antagonists: luciferase reporter qHTS assay (AID 1671197). Also: nearly all actives have a fitted effect of over 65% in size. Also: potency is read from the fitted curve at half-maximal effect. As to activity change, negative = inhibition: series mostly up to about 120 µM. The method in brief: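 CYP2C19 P450-Glo, 1536-well qHTS. Cpd + enzyme/proluciferin substrate 10 min RT; + NADPH regen, 37C 1 h; stop with luciferin detection reagent, 20 min RT, luminescence (RLU). Pos ctrl ketoconazole.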
Chain of Cytochrome P450 2C19 (Homo sapiens) (P33261 whole entry, looked up): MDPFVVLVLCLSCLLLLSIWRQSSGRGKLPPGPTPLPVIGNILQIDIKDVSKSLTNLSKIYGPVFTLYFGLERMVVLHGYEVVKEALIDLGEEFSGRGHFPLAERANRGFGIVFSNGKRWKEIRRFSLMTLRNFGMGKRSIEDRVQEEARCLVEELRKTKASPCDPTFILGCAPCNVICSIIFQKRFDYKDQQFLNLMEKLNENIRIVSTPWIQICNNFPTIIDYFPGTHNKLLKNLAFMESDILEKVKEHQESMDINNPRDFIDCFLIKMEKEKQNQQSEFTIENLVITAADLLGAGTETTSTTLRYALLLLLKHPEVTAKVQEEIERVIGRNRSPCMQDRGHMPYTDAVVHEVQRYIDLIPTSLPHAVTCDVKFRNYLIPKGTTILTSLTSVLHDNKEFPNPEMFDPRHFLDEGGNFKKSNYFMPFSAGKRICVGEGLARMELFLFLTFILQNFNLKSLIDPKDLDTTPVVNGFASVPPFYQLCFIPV

Experiment [3] concerns the target Cytochrome P450 2C9 (Homo sapiens) (UniProt P11712). The experiment is described as follows: Cytochrome P450 Family 2 Subfamily C Member 9 (CYP2C9) small molecule antagonists: luciferase reporter qHTS assay (AID 1671198). Also: nearly all actives have a fitted effect of over 50% in size. Also: potency is read from the fitted curve at half-maximal effect. As to activity change, negative = inhibition: series mostly up to about 120 µM. The method in brief:
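Enzyme-substrate mix preincubated with compound 10 min at room temperature; reaction started with NADPH regeneration solution, 1 h 37C. Luminescent luciferin product read after 20 min detection reagent.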

Experiment [4] has as its target Cytochrome P450 1A2 (Homo sapiens) (UniProt P05177). The experiment is described as follows: Cytochrome P450 Family 1 Subfamily A Member 2 (CYP1A2) small molecule antagonists: luciferase reporter qHTS assay (AID 1671199). Also: nearly all actives have a fitted effect of over 50% in size. Also: potency is read from the fitted curve at half-maximal effect. As to activity change, negative = inhibition: series mostly up to about 120 µM. The method in brief:
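P450-Glo CYP1A2 enzyme–proluciferin substrate mix with compound 10 min at room temperature, then NADPH regeneration 1 h at room temperature. Luciferin detection reagent added, luminescence read after 20 min; furafylline positive control.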

Experiment [5] has as its target Voltage-gated inwardly rectifying potassium channel KCNH2 (Homo sapiens) (UniProt Q12809). The experiment is described as follows: Human Ether-a-go-go-Related Gene (hERG) channel small molecule antagonists: fluorescence cell-based qHTS assay (AID 1671200).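 Also: hERG-expressing U2OS cells given a thallium stimulus after FluxOR II dye loading; series mostly up to about 77 µM; nearly all actives have a fitted effect of over 50% in size.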 The method in brief:
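Read-out: thallium influx as a surrogate for potassium, tracked as fluorescence (480 nm ex/540 nm em) every second for 2 min after Stimulus Buffer addition in dye-loaded hERG-U2OS cells.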
(In general: The hERG channel carries a current that helps repolarise heart muscle cells.)

Experiment [6] concerns the target Cytochrome P450 3A4 (Homo sapiens) (UniProt P08684). The experiment is described as follows: Cytochrome P450 Family 3 Subfamily A Member 4 (CYP3A4) small molecule antagonists: luciferase reporter qHTS assay (AID 1671201). Also: nearly all actives have a fitted effect of over 50% in size. Also: potency is read from the fitted curve at half-maximal effect. As to activity change, negative = inhibition: series mostly up to about 120 µM. A digest of the protocol: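 Luminescent readout (RLU) proportional to CYP3A4 activity, from luciferin generated off a proluciferin substrate. Enzyme–substrate mix plus compound 10 min at room temp, NADPH regeneration 1 h, detection reagent 20 min.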
% is scaled to controls: 0 for no effect and ±100 for the full control effect.

Chain of Cytochrome P450 1A2 (Homo sapiens) (P05177 whole entry, looked up): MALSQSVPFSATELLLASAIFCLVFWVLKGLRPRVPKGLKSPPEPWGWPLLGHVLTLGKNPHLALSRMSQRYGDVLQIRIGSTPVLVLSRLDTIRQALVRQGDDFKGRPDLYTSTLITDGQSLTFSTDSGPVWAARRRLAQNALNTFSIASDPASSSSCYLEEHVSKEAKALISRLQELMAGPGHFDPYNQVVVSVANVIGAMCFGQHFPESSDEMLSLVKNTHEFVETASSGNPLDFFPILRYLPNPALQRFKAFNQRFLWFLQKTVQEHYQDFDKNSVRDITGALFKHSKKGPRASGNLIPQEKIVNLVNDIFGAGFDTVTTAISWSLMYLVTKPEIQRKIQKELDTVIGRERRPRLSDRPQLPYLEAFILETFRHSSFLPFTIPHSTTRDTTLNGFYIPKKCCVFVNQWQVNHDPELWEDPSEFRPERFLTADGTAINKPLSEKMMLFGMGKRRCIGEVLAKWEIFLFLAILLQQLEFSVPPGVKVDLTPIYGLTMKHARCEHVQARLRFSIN
Chain of Cytochrome P450 2C9 (Homo sapiens) (P11712 whole entry, looked up): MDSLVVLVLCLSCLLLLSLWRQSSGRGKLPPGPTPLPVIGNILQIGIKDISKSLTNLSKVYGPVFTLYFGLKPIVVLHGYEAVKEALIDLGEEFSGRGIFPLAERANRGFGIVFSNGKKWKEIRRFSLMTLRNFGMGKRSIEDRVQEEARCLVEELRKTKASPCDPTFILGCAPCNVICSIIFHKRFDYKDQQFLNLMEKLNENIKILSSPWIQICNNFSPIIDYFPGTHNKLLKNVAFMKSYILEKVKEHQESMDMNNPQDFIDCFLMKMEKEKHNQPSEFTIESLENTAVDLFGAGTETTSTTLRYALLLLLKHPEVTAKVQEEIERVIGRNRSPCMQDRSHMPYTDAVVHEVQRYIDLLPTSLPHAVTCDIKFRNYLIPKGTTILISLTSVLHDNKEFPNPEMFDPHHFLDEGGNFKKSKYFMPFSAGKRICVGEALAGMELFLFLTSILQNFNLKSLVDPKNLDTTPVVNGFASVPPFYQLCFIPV
Chain of Cytochrome P450 3A4 (Homo sapiens) (P08684 whole entry, looked up): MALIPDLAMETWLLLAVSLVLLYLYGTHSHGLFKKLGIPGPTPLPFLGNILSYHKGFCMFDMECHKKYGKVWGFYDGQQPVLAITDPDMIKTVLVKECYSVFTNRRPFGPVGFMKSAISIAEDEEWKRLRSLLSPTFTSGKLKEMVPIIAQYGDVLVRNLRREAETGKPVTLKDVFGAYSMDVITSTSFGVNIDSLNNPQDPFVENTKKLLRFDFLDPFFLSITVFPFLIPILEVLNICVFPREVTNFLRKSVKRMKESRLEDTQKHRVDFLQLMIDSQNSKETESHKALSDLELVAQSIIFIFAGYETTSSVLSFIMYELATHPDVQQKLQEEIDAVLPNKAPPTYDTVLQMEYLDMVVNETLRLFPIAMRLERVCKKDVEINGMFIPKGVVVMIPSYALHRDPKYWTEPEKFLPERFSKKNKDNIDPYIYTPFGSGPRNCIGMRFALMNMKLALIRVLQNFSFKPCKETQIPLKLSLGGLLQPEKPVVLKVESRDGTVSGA
Chain of Cytochrome P450 2D6 (Homo sapiens) (P10635 whole entry, looked up): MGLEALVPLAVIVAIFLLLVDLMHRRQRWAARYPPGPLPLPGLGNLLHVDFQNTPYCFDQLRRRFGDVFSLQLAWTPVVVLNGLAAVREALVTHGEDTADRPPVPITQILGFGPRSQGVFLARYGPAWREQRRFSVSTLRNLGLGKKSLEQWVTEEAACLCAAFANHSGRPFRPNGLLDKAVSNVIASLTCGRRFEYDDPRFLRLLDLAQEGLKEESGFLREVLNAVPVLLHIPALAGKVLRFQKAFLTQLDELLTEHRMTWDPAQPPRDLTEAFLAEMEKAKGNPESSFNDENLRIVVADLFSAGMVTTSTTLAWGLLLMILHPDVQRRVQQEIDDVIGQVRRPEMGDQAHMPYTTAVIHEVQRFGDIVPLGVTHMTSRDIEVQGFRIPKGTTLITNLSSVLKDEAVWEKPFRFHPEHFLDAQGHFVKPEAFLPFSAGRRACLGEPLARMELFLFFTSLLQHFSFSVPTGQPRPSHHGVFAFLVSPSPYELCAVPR
Chain of Voltage-gated inwardly rectifying potassium channel KCNH2 (Homo sapiens) (Q12809 whole entry, looked up): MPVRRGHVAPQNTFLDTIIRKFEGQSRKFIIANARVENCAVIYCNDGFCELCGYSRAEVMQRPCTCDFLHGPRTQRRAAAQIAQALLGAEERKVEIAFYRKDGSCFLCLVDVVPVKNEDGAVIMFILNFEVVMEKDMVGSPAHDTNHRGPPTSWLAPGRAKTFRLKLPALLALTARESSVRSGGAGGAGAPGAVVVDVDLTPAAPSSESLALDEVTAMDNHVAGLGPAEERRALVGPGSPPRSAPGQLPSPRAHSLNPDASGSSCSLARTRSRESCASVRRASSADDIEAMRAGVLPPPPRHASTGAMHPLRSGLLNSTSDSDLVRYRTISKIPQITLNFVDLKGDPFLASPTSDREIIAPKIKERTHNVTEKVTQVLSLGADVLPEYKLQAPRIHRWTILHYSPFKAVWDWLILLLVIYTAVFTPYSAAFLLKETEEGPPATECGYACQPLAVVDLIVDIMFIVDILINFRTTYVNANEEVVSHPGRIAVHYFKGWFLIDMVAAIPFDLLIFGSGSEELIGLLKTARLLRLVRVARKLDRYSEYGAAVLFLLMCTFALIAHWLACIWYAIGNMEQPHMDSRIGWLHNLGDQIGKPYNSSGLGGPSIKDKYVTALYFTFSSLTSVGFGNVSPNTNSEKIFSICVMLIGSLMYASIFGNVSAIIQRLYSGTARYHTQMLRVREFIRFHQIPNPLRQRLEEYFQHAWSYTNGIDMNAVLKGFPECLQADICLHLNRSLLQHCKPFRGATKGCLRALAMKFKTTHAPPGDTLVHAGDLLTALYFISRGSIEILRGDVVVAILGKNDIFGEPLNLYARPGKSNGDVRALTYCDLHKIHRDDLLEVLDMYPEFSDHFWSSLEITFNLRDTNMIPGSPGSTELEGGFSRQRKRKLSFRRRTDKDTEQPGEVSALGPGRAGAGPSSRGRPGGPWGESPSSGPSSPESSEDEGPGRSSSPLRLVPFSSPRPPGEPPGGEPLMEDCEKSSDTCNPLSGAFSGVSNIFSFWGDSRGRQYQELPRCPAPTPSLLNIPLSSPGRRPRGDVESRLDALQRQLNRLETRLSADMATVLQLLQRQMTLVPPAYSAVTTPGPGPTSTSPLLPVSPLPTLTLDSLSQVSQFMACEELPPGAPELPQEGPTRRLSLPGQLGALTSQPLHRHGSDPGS

As to `NS(=O)(=O)c1ccc(NC(=O)CCC(=O)O)cc1`, the Potency entry in experiment [1], in experiment [2], in experiment [3], in experiment [4], in experiment [5] and in experiment [6] was “inactive” each time.

Take `Cc1cc(Cl)c(C)cc1Cl`: the Potency result in experiment [1], in experiment [2], in experiment [3], in experiment [4], in experiment [5] and in experiment [6] was “inactive” in each case.

Consider `C=C1CC/C=C(\C)CC[C@@H]2[C@@H]1CC2(C)C`, for which the Potency result in experiment [1], in experiment [2], in experiment [3], in experiment [4], in experiment [5] and in experiment [6] was “inactive” each time.

In the case of `ClCCCl`, the Potency entry in experiment [1], in experiment [2], in experiment [3], in experiment [4], in experiment [5] and in experiment [6] was “inactive” in each case.

In the case of `O=C(OCc1ccccc1)C(=O)OCc1ccccc1`, the Potency entry in experiment [1], in experiment [2], in experiment [3], in experiment [4], in experiment [5] and in experiment [6] was “inactive” each time.

In the case of `CC(C)C[C@H](NC(=O)CNC(=O)[C@H](Cc1ccc(O)cc1)NC(=O)[C@H](CO)NC(=O)[C@H](Cc1c[nH]c2ccccc12)NC(=O)[C@H](Cc1cnc[nH]1)NC(=O)[C@@H]1CCC(=O)N1)C(=O)N[C@@H](CCCN=C(N)N)C(=O)N1CCC[C@H]1C(=O)NCC(N)=O` (stereo in doubt), in experiment [1], the Potency entry was “inactive”.

Consider `C=CC(OCC)OCC`, for which the Potency result in experiment [1], in experiment [2], in experiment [3], in experiment [5] and in experiment [6] was “inactive” in each case.

Turning to `CC(C)N(c1ccccc1)C(C)C`, the Potency entry in experiment [1], in experiment [2], in experiment [3], in experiment [4] and in experiment [6] was “inactive” in each case.

For `Cc1ccccc1C(=O)Nc1ccc(C(=O)N2CCCC(N(C)C)c3ccccc32)cc1` (centres undefined), the Potency entry in experiment [1], in experiment [2], in experiment [4] and in experiment [5] was “inactive” throughout.

As to `BrCCCCCBr`, the Potency entry in experiment [1], in experiment [2], in experiment [3] and in experiment [6] was “inactive” each time.

For `C=C(C)C(=O)OCCN(CC)CC`, the Potency result in experiment [1], in experiment [2], in experiment [3], in experiment [5] and in experiment [6] was “inactive” throughout.

With `COc1ccc2c(c1)C(=O)N(CCc1ccc(S(=O)(=O)NC(=O)NC3CCCCC3)cc1)C(=O)C2(C)C`, the Potency result in experiment [1], in experiment [2] and in experiment [5] was “inactive” each time. Moreover, the Potency in experiment [3] was 13.8 µM (active).

As to `CC(=O)Nc1ccc(S(=O)(=O)Nc2ccc([N+](=O)[O-])cc2)cc1`, the Potency entry in experiment [1] and in experiment [6] was “inactive” in each case. The Potency was 15.5 µM (active) in experiment [2] and 13.8 µM (active) in experiment [3].

With `CCOc1cc(NC(C)=O)ccc1C(=O)OC`, the Potency entry in experiment [1], in experiment [2], in experiment [3], in experiment [5] and in experiment [6] was “inactive” in each case.

In the case of `CC(S)C(=O)NCC(=O)O` (centres undefined), the Potency entry in experiment [1], in experiment [2], in experiment [3], in experiment [5] and in experiment [6] was “inactive” in each case.

For the molecule `C=C(C)C(=O)OCCOP(=O)(O)OCCOC(=O)C(=C)C`, the Potency entry in experiment [1], in experiment [2], in experiment [3], in experiment [5] and in experiment [6] was “inactive” throughout.

`Cc1cc(C(C)(C)C)c(O)c(C)c1CC1=NCCN1`: in experiment [1], the Potency is 1.55 µM (active). The Potency entry in experiment [2], in experiment [3] and in experiment [6] was “inactive” in each case.

As for `CCOC(=O)c1ncn2c1CN(C)C(=O)c1cc(F)ccc1-2`, the Potency result in experiment [1], in experiment [2], in experiment [4], in experiment [5] and in experiment [6] was “inactive” each time.

Regarding `CC(=O)Nc1cccc(C)c1`, the Potency result in experiment [1], in experiment [3] and in experiment [6] was “inactive” in each case. In addition, in experiment [2], the Potency is 71.3 µM (active).

On to `CCOC(=O)c1ccc(OC(=O)CCCCCN=C(N)N)cc1`, for which the Potency in experiment [1] was 0.309 µM (active). Besides, the Potency result in experiment [2], in experiment [3] and in experiment [6] was “inactive” each time.

With `CCn1ccc(NS(=O)(=O)c2ccc(N)cc2)nc1=O`, the Potency result in experiment [1], in experiment [2], in experiment [3], in experiment [4] and in experiment [6] was “inactive” each time.

`CC1COc2ccccc2N1` (centres undefined): the Potency result in experiment [1], in experiment [5] and in experiment [6] was “inactive” throughout. In addition, the Potency is 44.8 µM (active) in experiment [2] and 31.7 µM (active) in experiment [4].

In the case of `Cc1cccc(OCC(O)CNC(C)(C)C)c1C` (centres undefined), the Potency in experiment [1] was 13.8 µM (active). For the same molecule, the Potency result in experiment [2], in experiment [3], in experiment [5] and in experiment [6] was “inactive” in each case.

For the molecule `O=C(/N=N/C(=O)OCc1ccccc1)OCc1ccccc1`, the Potency result in experiment [1] is “inactive”. Also, the Potency in experiment [2] is 1.78 µM (active); in experiment [3], 14.2 µM (active); in experiment [4] it was 17.8 µM (active); in experiment [6], 39.9 µM (active).

For the molecule `CC(=O)NCCCCCC(=O)O`, the Potency entry in experiment [1], in experiment [2], in experiment [4], in experiment [5] and in experiment [6] was “inactive” each time.

With `OCCC(F)(F)C(F)(F)C(F)(F)C(F)(F)C(F)(F)C(F)(F)C(F)(F)C(F)(F)F`, the Potency entry in experiment [1], in experiment [2], in experiment [3] and in experiment [6] was “inactive” in each case.

`CCc1ccc(C=O)cc1`: the Potency entry in experiment [1], in experiment [2], in experiment [3], in experiment [5] and in experiment [6] was “inactive” in each case.

Regarding `O=C(O)CCSSCCC(=O)O`, the Potency result in experiment [1], in experiment [2], in experiment [3] and in experiment [6] was “inactive” throughout.

In the case of `CC(=O)CCCCn1c(=O)c2c(ncn2C)n(C)c1=O`, the Potency result in experiment [1], in experiment [2], in experiment [3], in experiment [5] and in experiment [6] was “inactive” in each case.

For the molecule `CC(C)C(=O)OCc1cccc(OC(=O)[C@@H]2N3C(=O)[C@@H](NC(=O)Cc4ccccc4)[C@H]3SC2(C)C)c1`, the Potency result in experiment [1], in experiment [2] and in experiment [4] was “inactive” each time.

As to `On1nnc2ccccc21`, in experiment [1], the Potency is 35.6 µM (active). The Potency result in experiment [2], in experiment [3], in experiment [5] and in experiment [6] was “inactive” in each case.

`O=C(Nc1ccc(Cl)c(Cl)c1)C1CC1`: the Potency entry in experiment [1] and in experiment [5] was “inactive” in each case. The Potency in experiment [2] is 11 µM (active); in experiment [3], 30.9 µM (active).

As for `CCCCCCCCCCCCCC`, the Potency entry in experiment [1], in experiment [2], in experiment [3], in experiment [5] and in experiment [6] was “inactive” in each case.

`C[Si](C)=O`: the activity change, negative = inhibition in experiment [1] was -1.51% [at 10.5 µM]; in experiment [2], -11.8% [at 10.5 µM]; in experiment [3], -9.3% [at 10.5 µM]; in experiment [4], -21% [at 10.5 µM]; in experiment [6] it was -1.04% [at 10.5 µM].

`COc1ccc(-c2cc(=O)c3c(O)cc(O[C@@H]4O[C@H](CO[C@@H]5O[C@@H](C)[C@H](O)[C@@H](O)[C@H]5O)[C@@H](O)[C@H](O)[C@H]4O)cc3o2)cc1O`: the Potency entry in experiment [1], in experiment [2], in experiment [4], in experiment [5] and in experiment [6] was “inactive” throughout.

For the molecule `Cc1nc2n(c(=O)c1CCN1CCC(c3noc4cc(F)ccc34)CC1)CCC[C@H]2O`, in experiment [1], the Potency was 6.01 µM (active). Also, the activity change, negative = inhibition is 18.1% [at 23.6 µM] in experiment [2], 0.924% [at 23.6 µM] in experiment [3] and 3.18% [at 23.6 µM] in experiment [6]. Further, the Potency result in experiment [4] is “inactive”.
